Hsp90 block = displaces geldanamycin probe from tumor Hsp90; P07900; NCI-N417 lysate Hsp90, Cy3B-geldanamycin FP displacement; inhibition, % at 30 µM; 64,000 tested, 0.35% active;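 active = inhibition above 50%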;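 also: 0% = tracer plus lysate wells and 100% = tracer alone without lysate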
MMP13 inh = blocks human MMP13 activity. P45452. inhibition, % at 4 µM. 65,000 tested, 0.07% active. AID 570. MMP-13 fTHP FRET cleavage, Mca fluorescence;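 active = inhibition above the mean of compound-free control plate wells plus 3 SD, cut at about 14% in these data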;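 also: 0% = DMSO wells and 100% = wells with reference MMP-13 inhibitor after basal subtraction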
MKP-1 inh = inhibitors of human MKP-1 phosphatase | inhibition, %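 (compounds tested at a single concentration somewhere between 10 and 100 µM)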 | recombinant MKP-1, OMFP hydrolysis fluorescence | 65,000 tested, 0.15% active | AID 374 | P28562;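 active = inhibition above about 50%, limit read from the data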;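 also: 0% = DMSO max control wells and 100% = wells with enzyme stopped by NaOH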
Cdc25B block = inhibitors of human Cdc25B phosphatase; recombinant Cdc25B, OMFP fluorescence Ex485/Em525; AID 368; 65,000 tested, 0.1% active; inhibition, %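 (compounds tested at 10 µM final in the well)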; in the data active = inhibition above about 50%
M1 agonist = activates the M1 muscarinic receptor; CHO-M1 cells, Fluo-4 calcium fluorescence, agonist mode; stronger effect = higher value; B-score at 10 µM; 64,000 tested, 3% active; AID 626;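 active = fluorescence rise, raw or as B-score row- and column-corrected plate score, outside the 99.7% band of its plate's samples, either direction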
M1 antagonist = antagonists of rat M1 muscarinic receptor; P08482; CHO-M1 cells, Fluo-4 calcium, ACh EC80 antagonist mode; stronger effect = lower value; B-score at 10 µM; 64,000 tested, 3.4% active;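 active = calcium fluorescence response, raw or row-and-column corrected B-score, differing from the plate sample mean either way at a set confidence level, mostly lower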
Target sequence (P08482 whole entry, looked up): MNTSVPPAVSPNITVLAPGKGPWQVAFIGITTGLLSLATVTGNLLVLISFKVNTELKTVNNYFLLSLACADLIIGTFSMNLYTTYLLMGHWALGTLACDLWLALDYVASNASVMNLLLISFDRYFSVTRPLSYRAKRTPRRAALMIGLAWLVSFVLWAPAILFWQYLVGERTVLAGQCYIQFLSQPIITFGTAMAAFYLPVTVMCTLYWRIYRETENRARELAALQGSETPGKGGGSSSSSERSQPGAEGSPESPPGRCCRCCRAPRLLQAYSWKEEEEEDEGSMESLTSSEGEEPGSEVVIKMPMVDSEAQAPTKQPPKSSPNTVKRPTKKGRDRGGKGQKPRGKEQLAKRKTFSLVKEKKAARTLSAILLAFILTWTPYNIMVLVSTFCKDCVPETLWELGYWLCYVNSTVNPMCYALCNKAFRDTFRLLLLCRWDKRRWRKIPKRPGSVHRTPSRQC
M1 antag confirm = M1 muscarinic receptor (rat) antagonism, confirmed | shares compounds with M1 antagonist | CHO-M1 cells, Fluo-4 calcium, ACh EC80 antagonism; stronger effect = lower value | calcium response (max-min fluorescence) at 10 µM | 1,700 tested, 43% active | AID 677;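 active = calcium response below the same-plate mean of wells given acetylcholine alone at its 80%-effect dose, minus 3 SD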;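 also: raw fluorescence intensity difference in arbitrary instrument units and not normalized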
mGluR4 antag = mGluR4 (human) activity, M1 antagonist secondary assay; 1,700 tested, 0.9% active; shares compounds with M1 antagonist; fluorescence response (max-min) at 10 µM; CHO-mGluR4 calcium flux, Fluo-4 fluorescence, glutamate EC80; stronger effect = lower value;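 active = fluorescence response below the plate's average for near-maximal glutamate wells, less 3 SD of those wells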;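 also: raw unnormalized fluorescence span taken in the window right after glutamate addition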
Active calls of the source: *; · = no result given; ! = not confirmed by another sample. Rows were chosen to be rich in hits. Some 6.1% of all compounds tested hit in one or more screens of this group.

SMILES | Hsp90 block | MMP13 inh | MKP-1 inh | Cdc25B block | M1 agonist | M1 antagonist | M1 antag confirm | mGluR4 antag
COC(=O)c1[nH]c2cccc(Cl)c2c1NC(=O)CN(C)C1CCCCC1 | -7.2 | -0.2 | 26.3 | -0.7 | 1.21 | -1.85* | 367* | 180
COc1cccc(CNC(=O)C2CCCN(c3nc4ccccc4o3)C2)c1 (configuration not stated) | -1.9 | 2.4 | 30.7 | -7.5 | -0.0933 | -1.92* | 643 | 229
O=C1CC(N2CCN(C/C=C/c3ccccc3)CC2)C(=O)N1CCc1ccccc1 (configuration not stated) | -6.5 | -3.1 | 2.6 | -5.5 | 1.54 | -3.98* | 422* | 256
CCN1CCN(Cc2ccc(OCc3ccccc3)cc2)CC1 | -1.1 | 6.0 | -0.4 | -7.1 | -0.617 | -4.4* | 345* | 178
CC(=O)C1=C(Nc2ccc(C)cc2)CC(C)(O)C(C(C)=O)C1c1ccco1 (configuration not stated) | -3.5 | 3.1 | -24.9 | 0.5 | 0.0793 | -13.1* | 646 | 233
CSc1nc(-c2ccco2)nn1S(=O)(=O)c1ccc(C)cc1 | -3.8 | 4.1 | 2.7 | -4.7 | -0.0131 | 0.355 | · | ·
CCC(NC(C)C)C(O)c1ccc(O)c(O)c1 (configuration not stated) | 59.4*! | 0.9 | 15.8 | 10.3 | 0.548 | -14.2* | 632 | 248
COC(=O)CSc1nc2sc3c(c2c(=O)n1C1CCCCC1)CCN(C)C3 | -12.8 | -56.5 | -3.1 | 12.9 | -2.73* | -2.68* | 486* | 261
COc1ccc(OC)c(S(=O)(=O)NCCC2=CCCCC2)c1 | -10.0 | 3.6 | -0.6 | 25.1 | 1.2 | -2.67* | 441* | 229
O=C(O)[C@H]1NCCC[C@H]1C(=O)O | 3.2 | · | · | · | · | · | · | ·
CCOC(=O)CN(C(=O)CSc1nnc(CNc2ccc(C)cc2C)o1)c1ccccc1 | -1.4 | 5.0 | 25.8 | -11.2 | -0.149 | 0.478 | · | ·
COc1ccc2nc3oc(C(=O)N4CCCCC4)cc3cc2c1 | -5.0 | -123.3 | 9.6 | -5.4 | -0.161 | 0.0856 | · | ·
CC(=O)c1c(C)[nH]c(C(=O)CSc2nc3ccccc3c(=O)n2CCCN2CCOCC2)c1C | -1.0 | -0.7 | 28.9 | -13.0 | 2.46 | -0.28 | · | ·
O=C(CSc1nc2ccccc2o1)NCCOc1ccccc1 | -1.1 | 1.9 | -19.3 | -20.6 | -0.576 | -0.0661 | · | ·
COC(=O)c1cc(Br)c(=O)n(CCc2ccc(F)cc2)c1 | -3.2 | -1.9 | -8.8 | 12.0 | -0.222 | -4.01* | 513 | 207
CCCc1cc(=O)oc2cc(C)cc(OC(=O)c3ccco3)c12 | -4.8 | -1.6 | -6.7 | -4.5 | -0.289 | -2.92* | 551 | 205
CC(=O)Nc1nc(C=C(Cl)Cl)cs1 | -7.4 | -2.0 | 15.4 | 8.6 | -0.0688 | -0.582 | · | ·
O=S(=O)(c1ccc(OCC(O)CN2CCC(Cc3ccccc3)CC2)cc1)N1CCOCC1 (configuration not stated) | -0.5 | 1.8 | -5.8 | -21.9 | -0.38 | -1.03* | 458 | 212
Cn1c(=O)cc(SCC(=O)NCc2cccnc2)c2ccccc21 | -1.4 | -3.8 | 3.5 | -14.7 | 0.0585 | -0.237 | · | ·
COc1ccc(-c2nnnn2C)cc1S(=O)(=O)NCc1ccccc1 | -6.7 | -1.9 | -15.8 | -6.4 | 1.23 | -1.48 | · | ·
COc1ccc(CC(=O)Nc2cc(Cl)ccc2O)cc1 | 1.6 | -1.4 | -4.2 | -12.0 | 0.168 | -0.158 | · | ·
Oc1c(C(Nc2ccccn2)c2ccccn2)ccc2cccnc12 (configuration not stated) | -0.2 | -1.0 | 22.6 | -16.8 | 2.27 | -3.57* | 602 | 189
COc1cc(NS(=O)(=O)c2ccc(NC(=O)c3ccco3)cc2)nc(OC)n1 | 0.3 | -4.7 | 2.7 | -4.8 | -1.81 | -2.23* | 665 | 236
COc1ccc(S(=O)(=O)N2CCCC(C(=O)NCc3ccco3)C2)cc1Cl (configuration not stated) | -3.2 | 0.3 | -2.9 | -13.7 | -0.793 | 0.0631 | · | ·
Cc1nn(-c2ccc(Cl)cc2)c2sc(C(=O)N3CCN(c4ccccn4)CC3)cc12 | 1.9 | 3.5 | 6.6 | -13.1 | -0.157 | -0.0214 | · | ·
SMILES | Hsp90 block | MMP13 inh | MKP-1 inh | Cdc25B block | M1 agonist | M1 antagonist | M1 antag confirm | mGluR4 antag
C=CCc1ccccc1OCC(O)CN(C(C)C)C(C)C (configuration not stated) | -4.7 | 4.5 | -2.2 | -31.0 | 0.0376 | -2.03* | 382* | 230
CSC1=NCCN1C(=O)c1c(F)cccc1F | 1.3 | -2.2 | -6.8 | 1.2 | 0.548 | -3.07* | 641 | 250
CC(C)C1N(S(=O)(=O)c2ccccc2)CCN1S(=O)(=O)c1ccccc1 | 0.2 | -6.5 | 0.7 | 6.1 | 0.0275 | 0.645 | · | ·
CCOc1cc(CNc2ncc(-c3ccc(OC)cc3)n2C)ccc1O | -0.3 | 1.5 | 11.0 | 0.1 | -0.199 | -1.42 | · | ·
O=C(c1cc2c(ccc3ccccc32)oc1=O)N1CCN(CCO)CC1 | 1.5 | -96.3 | 4.0 | -16.5 | -0.472 | 0.00185 | · | ·
Cn1c(-c2ccc3c(c2)OCO3)cnc1NCc1ccc(Cl)cc1 | -5.7 | -14.2 | -8.6 | -2.9 | -0.644 | -6.63* | 358* | 230
CCOC(=O)N1CCC(N2Cc3cccc(C(=O)NCc4ccc(C)cc4)c3C2=O)CC1 | -2.2 | 1.0 | 5.1 | -12.1 | 0.469 | 0.356 | · | ·
COc1ccc(OC)c(C2=NO[C@@H]3C(=O)N(c4cc(Cl)ccc4OC)C(=O)[C@H]23)c1 | -2.5 | -4.4 | -18.3 | 2.6 | 0.0197 | -0.715 | · | ·
Cc1ccc(N2CC(c3nc4ccccc4n3C)CC2=O)cc1C (configuration not stated) | -1.8 | 1.3 | -5.9 | -9.2 | 0.112 | -4.05* | 447* | 234
COc1ccccc1Cc1noc(COc2cccc(C)c2C)n1 | -2.9 | 1.2 | 1.9 | -6.0 | -1.23 | -2.68* | 575 | 247
CCOC(=O)c1cc2c(N)c(C(=O)c3cc(C#N)c(SC)nc3C)sc2nc1C | 2.8 | -1.7 | 4.6 | -2.9 | -0.912 | 1.21 | · | ·
O=C1c2ccccc2C(Nc2ccc3c(c2)OCCO3)N1Cc1ccccc1 (configuration not stated) | 3.4 | 1.9 | 2.4 | -6.9 | -0.349 | 0.528 | · | ·
Cn1c(-c2ccc(F)cc2)cnc1NCc1ccc(C#N)cc1 | 1.5 | 0.7 | -27.2 | -2.5 | 0.931 | -3.4* | 451 | 202
O=C(c1ccc(N2CCCCS2(=O)=O)cc1)N1CCN(c2ccc(N3CCOCC3)nn2)CC1 | 1.3 | -17.9 | 9.6 | -11.1 | 0.821 | 0.0483 | · | ·
Cc1ccc(NC(=O)NC2CCCCC2)cc1Cl | -1.7 | 0.3 | -7.7 | -9.6 | -0.672 | -1.15* | 524 | 202
Clc1ccc(Cn2cccc2C2=NCCO2)cc1 | -3.6 | -6.1 | 4.3 | -15.1 | 2.91 | 0.251 | · | ·
